# Source: PubChem BioAssay AID1035475 (Broad Institute, 2014)
# Entries with a potency or affinity are not part of this list. Inconclusive results are not listed. Activity calls are given as the source filed them.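 The calls were made as follows: active = fluorescent signal drops by 40% or more, counted as a hit; inconclusive = no clear call, values can overlap the other calls; inactive = the rest, including any activity in the opposite direction.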
# Experiment: blockers of FN fibrillogenesis by fibroblasts – AH1F cells, Alexa488-FN fluorescence, cherry-picks, dose response (AID 1035475);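 also: AH1F fibroblasts incorporating labeled fibronectin into their extracellular matrix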
row,Structure (SMILES),outcome
1,N#C[C@@H]1[C@H](c2ccccc2C2=CCCCC2)[C@H](CO)N1S(=O)(=O)c1ccccc1,inactive
2,CO[C@@H]1CN(C)C(=O)c2ccc(NC(=O)c3ccc(-c4ccccc4)cc3)cc2OC[C@@H](C)NC[C@@H]1C,inactive
3,COC(=O)c1c(NC(=O)CN2CCN(c3ccccc3Cl)CC2)sc(C)c1C,inactive
4,Nc1c(C(=O)NCc2ccco2)nnn1Cc1ccccc1,inactive
5,CO[C@@H]1CN(C)C(=O)c2cc(NC(=O)Nc3cc(Cl)cc(Cl)c3)ccc2OC[C@H](C)NC[C@@H]1C,inactive
6,CC(C)(C)[S@@](=O)N1Cc2cc(C(=O)NCc3ccccc3F)nc(-c3cccc(-c4ccncc4)c3)c2[C@H]1CCO,inactive
7,COC(=O)C[C@@H]1CC[C@@H]2[C@H](COc3ccc(NC(=O)Cc4cccs4)cc3C(=O)N2C)O1,inactive
8,COc1ccc(CN(C2CCCC2)S(=O)(=O)c2ccc(-n3cnnn3)cc2)cc1OC,inactive
9,CO[C@H]1CN(C)C(=O)c2ccc(NC(=O)c3ccc(-c4ccccc4)cc3)cc2OC[C@H](C)NC[C@H]1C,inactive
10,COCC(=O)Nc1ccc2c(c1)C(=O)N(C)[C@H]1CC[C@H](CC(=O)NCc3ccccc3Cl)O[C@H]1CO2,inactive
11,O=C(CSc1nc2ncc(Cl)cc2[nH]1)c1c[nH]c2ccccc12,inactive
12,C[C@H](CO)N1C[C@H](C)[C@H](CN(C)Cc2ccccc2)Oc2ncc(-c3ccccc3)cc2C1=O,inactive
13,COc1ccccc1CC(=O)OC(C)C(=O)Nc1ccc(S(=O)(=O)N2CCCCC2)cc1 (stereo not given),inactive
14,C[C@H](O)C#Cc1ccc2c(c1)O[C@H](CN(C)C)[C@H](C)CN([C@H](C)CO)S2(=O)=O,inactive
15,Cc1ccccc1S(=O)(=O)N1CC[C@H]2[C@H](CO)Nc3ccc(-c4ccc(C#N)cc4)cc3[C@H]21,inactive
16,COC(=O)C[C@H]1CC[C@H]2[C@@H](COc3ccc(NC(=O)Cc4cccs4)cc3C(=O)N2C)O1,inactive
17,CO[C@H]1CN(C)C(=O)c2cc(NC(=O)Nc3ccc(C(F)(F)F)cc3)ccc2OC[C@H](C)NC[C@H]1C,inactive
18,O=C(CCC(=O)c1cccs1)NCc1cccnc1,inactive

row,Structure (SMILES),outcome
1,C[C@@H]1CN([C@@H](C)CO)C(=O)c2cc(-c3ccccc3)cnc2O[C@@H]1CN(C)C(=O)c1cccc(F)c1,inactive
2,Cc1ccn2cc(-c3ccc(NC(=O)c4ccco4)cc3)nc2c1,inactive
3,CCCCNC(=O)Nc1nc2ccc(CC)cc2s1,inactive
4,CCc1nc2c(OCCc3cccc(OC)c3)cccn2c1N(C)C(=O)c1ccc(C)cc1,inactive
5,CO[C@@H]1CN(C)C(=O)c2cc(NC(=O)Nc3ccc(Cl)c(Cl)c3)ccc2OC[C@H](C)NC[C@H]1C,inactive
6,CC(NC(=O)CSc1ccc(S(=O)(=O)N2CCOCC2)cn1)c1ccc(Cl)cc1Cl (stereo not given),inactive
7,C[C@H](O)C#Cc1ccc2c(c1)O[C@H](CN(C)C)[C@@H](C)CN([C@H](C)CO)S2(=O)=O,inactive
8,N#C[C@@H]1[C@H](c2ccccc2C2=CCCCC2)[C@@H](CO)N1S(=O)(=O)c1ccccc1,inactive
9,COc1ccccc1N(CC(=O)N(CC(C)C)CC(C)C)S(=O)(=O)c1cccs1,inactive
10,CO[C@@H]1CN(C)C(=O)c2ccc(NC(=O)c3ccc(-c4ccccc4)cc3)cc2OC[C@H](C)NC[C@@H]1C,inactive
11,Cc1ccc(C(O)c2ncc(-c3cccc4ccccc34)[nH]2)cc1F (stereo not given),inactive
12,Cc1cccc(NC(=O)c2ccc(S(=O)(=O)N3CCCCC3)cc2)n1,inactive
13,O=C(c1cccnc1)N1C[C@@H]2[C@H](c3ccccc31)[C@@H](CO)N2CC1CCCC1,inactive
14,CC(C)Cc1nnc(NC(=O)CSc2nc(N)cc(=O)[nH]2)s1,inactive
15,O=C(c1cccnc1)N1C[C@H]2[C@@H](c3ccccc31)[C@@H](CO)N2CC1CCCC1,inactive
16,COC(=O)C[C@@H]1CC[C@H]2[C@@H](COc3ccc(NC(=O)Cc4cccs4)cc3C(=O)N2C)O1,inactive
17,CO[C@H]1CN(C)C(=O)c2ccc(NC(=O)Nc3ccc(Cl)c(Cl)c3)cc2OC[C@H](C)NC[C@H]1C,inactive
